Seven compounds from PubChem BioAssay (NCI) can be followed below.

What all share (assay): NCI-60 one-dose screen, 48 h (100 = growth as untreated, 0 = no growth, -100 = all killed)
Common to all, as to details: 10 µM unless noted

Experiment [1] deals with NCI-H23 lung.
In experiment [2] the test system is NCI-H226 lung.
In experiment [3] the test system is NCI-H322M lung.
In experiment [4] the test system is HOP-62 NSCLC.
The subject of experiment [5] is NCI-H460 lung.
Experiment [6] has as its system HOP-92 NSCLC.
The test system of experiment [7] is NCI-H522 lung.
The subject of experiment [8] is A549/ATCC NSCLC.
In experiment [9] the test system is 786-0 renal.
The test system of experiment [10] is COLO 205 colon.
Experiment [11] concerns DU-145 prostate.
The test system of experiment [12] is K-562 leukemia.
The test system of experiment [13] is MALME-3M melanoma.
The subject of experiment [14] is MDA-MB-231 breast.
Experiment [15] deals with RXF 393 renal.
Experiment [16] has as its system SF-268 CNS.
For experiment [17], the system named is SF-295 CNS.
Experiment [18] concerns SF-539 CNS.
Experiment [19] deals with UACC-257 melanoma.
The subject of experiment [20] is M14 melanoma.

SMILES strings stand for the structures. This is part of a sample that, as a whole, favours compounds with a hit. Of some 83,000 tested, about 20% had one in any assay.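 96-well plates, one dose, 48 hours. Percent growth reported; active if below 10.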 A number with no mark means an inactive call. The source made the active and inactive calls.

For the compound `COc1cc(Nc2ncc3c(n2)-c2ccc(Cl)cc2C(c2c(F)cccc2OC)=NC3)ccc1C(=O)O`, the growth in experiment [1] is 77.6%; in experiment [2] it was 63.2%; in [3] it was 90.4%; in experiment [4], 50.2%; in [5], 30.7%; in experiment [6], 115%. The growth in experiment [7] is 53.5%; in experiment [8], 54.2%; in experiment [9] it was 89.1%; in experiment [10], 8.87% (active); in [11] it was 78.4%; in experiment [12] it was 44.9%. The growth in [13] is 72.4%; in experiment [14], 69.6%; in [15] it was 95%; in experiment [16] it was 73%; in experiment [17] it was 64.6%; in experiment [18], 56.6%. Besides, the growth in experiment [19] is 80.8%; in experiment [20], 62.8%.

Regarding `Cc1cc(C2(c3ccc(O)c(C)c3)OS(=O)(=O)c3ccccc32)ccc1O`, the growth was 101% in experiment [1]; 97.9% in experiment [2]; 103% in experiment [3]; 107% in [4]; 103% in experiment [5]; 78.6% in experiment [6]. The growth in experiment [7] is 115%; in experiment [8], 101%; in experiment [9], 112%; in experiment [10], 96.3%; in [11], 122%; in experiment [12], 104%. In addition, the growth in experiment [13] is 91.7%; in experiment [14], 102%; in [15], 98.5%; in experiment [16], 112%; in [17], 105%; in [18], 99%. The growth is 100% in [19] and 99.9% in experiment [20].

On to `CN1CCC(CNc2ccc3ncc(-c4cccc(OC(F)(F)F)c4)n3n2)CC1`, for which the growth in [1] is -14.9% (active); in [2] it was -8.6% (active); in [3] it was 8.29% (active); in [4] it was -53.1% (active); in experiment [5] it was -45.8% (active); in [6], -56.8% (active). The growth is -69.7% (active) in [7]; -38.4% (active) in experiment [8]; -81.6% (active) in [9]; -88.6% (active) in [10]; 22.5% in [11]; -47.3% (active) in [12]. In addition, the growth in [13] is -90.2% (active); in experiment [14] it was -80.3% (active); in [15] it was -70.7% (active); in experiment [16], -33.1% (active); in experiment [17] it was -71.2% (active); in experiment [18], -91.4% (active). The growth in experiment [19] was -87.4% (active); in experiment [20], -73.3% (active).

With `O=C(CNc1nc(-c2ccc(Cl)cc2)cs1)Nc1ccc(-c2nc3ccccc3s2)cc1`, the growth was 87.6% in [1]; 80.3% in experiment [2]; 91.6% in experiment [3]; 106% in [4]; 91.3% in experiment [5]; 92.9% in experiment [6]. Also, the growth is 93.1% in experiment [7]; 99% in experiment [8]; 109% in experiment [9]; 93.8% in experiment [10]; 95% in experiment [11]; 96.4% in experiment [12]. Moreover, the growth in [13] was 102%; in experiment [14], 84.7%; in experiment [15] it was 106%; in experiment [16] it was 90.8%; in experiment [17] it was 98.6%; in experiment [18], 97%. Further, the growth in experiment [19] is 100%; in experiment [20], 88.2%.

`CC(=O)NCC(=O)N1[C@@H]2CC[C@H]1c1ccc(Nc3ncc(C(F)(F)F)c(NC4CCC4)n3)cc12`: the growth in experiment [1] was 27.9% [2.5 µM]; in [2], 42.8% [2.5 µM]; in experiment [3], 14.2% [2.5 µM]; in [4] it was 23% [2.5 µM]; in [5], 16.3% [2.5 µM]; in experiment [6], -1.13% [2.5 µM] (active). The growth in experiment [7] was 46.1% [2.5 µM]; in experiment [8], 34% [2.5 µM]; in experiment [9], 42.4% [2.5 µM]; in experiment [10], -22.6% [2.5 µM] (active); in experiment [11] it was 41.7% [2.5 µM]; in experiment [12], 44.8% [2.5 µM]. The growth is 46.3% [2.5 µM] in [13]; 38.1% [2.5 µM] in [14]; -12.8% [2.5 µM] (active) in experiment [15]; 38.6% [2.5 µM] in [16]; 60% [2.5 µM] in [17]; 11.2% [2.5 µM] in experiment [18]. Moreover, the results for the growth in experiment [19] and in experiment [20] were 59.8% [2.5 µM] and 26.9% [2.5 µM], respectively.

As for `O=C(Nc1cccc([N+](=O)[O-])c1)c1ccc(Cl)c(Cl)c1`, the growth in experiment [1] was 59.3%; in experiment [2], 43.3%; in [3] it was 69.7%; in experiment [4], 7.13% (active); in experiment [5], 77.6%; in experiment [6], 51.6%. The growth in [7] was 60%; in experiment [8], 68.3%; in [9], 67.4%; in experiment [10], 89.7%; in experiment [11] it was 74.8%; in [12], 79.9%. The growth in experiment [13] was 30.2%; in experiment [14], 80.7%; in [15] it was 62.8%; in experiment [16] it was 54.4%; in [17] it was 58.7%; in experiment [18] it was 83%. For the same compound, the results for the growth in experiment [19] and in experiment [20] were 92.5% and 93.1%, respectively.

On to `Cn1ncc(Cl)c1-c1cc(C(=O)N[C@H](CN)Cc2ccc(F)c(F)c2)oc1Cl`, for which the growth in [1] was 11.3%; in [2], 11.8%; in experiment [3], 18.8%; in experiment [4] it was -49.4% (active); in experiment [5], 2.97% (active); in experiment [6], -58.5% (active). In addition, the growth in experiment [7] was -66.7% (active); in experiment [8], -53.4% (active); in experiment [9], -46.7% (active); in experiment [10], -77.9% (active); in experiment [11] it was 19.1%; in [12], -32.7% (active). Also, the growth in experiment [13] was -78.6% (active); in [14] it was -43.8% (active); in experiment [15] it was -52.6% (active); in [16], 23.1%; in experiment [17], -65.8% (active); in [18] it was -75.1% (active). Also, the growth in [19] is -89.4% (active); in [20], -78.5% (active).
